Data: PubChem BioAssay (Tox21)
Where “and” joins values, the source holds several entries; their conditions need not be identical. Equal entries are not always repeated. Inconclusive results are not listed. Entries that show only a call come without a potency. The source holds several records for some structures; these can differ, active in one and inactive in another. Calls of active or inactive are those of the source. The call rests on the fitted dose curve; in most records, active means well fitted cell-killing curve with a large enough effect in the repeat runs; inconclusive means weak or mixed curves; inactive means flat fitted curve, though single readings scatter.
Potency means the concentration at half of the fitted maximal effect.

Test: qHTS assay to identify small molecule antagonists of the estrogen related receptor (ERR) signaling pathway from Tox21 library - cell viability counter screen (AID 1224834); further: nearly all actives have a fitted effect of over 30% in size
Details: ERR reporter cells viability, CellTiter-Fluor, 17.5 h; series mostly up to 92.4 µM; viability change, negative = cytotoxic: at the top concentration
From the text: National Center for Advancing Translational Sciences [NCATS]
NIH Chemical Genomics Center [NCGC]
U.S. Environmental Protection Agency [EPA]
National Institutes of Environmental Health Sciences [NIEHS]
National Toxicology Program [NTP]
U.S. Food and Drug Administration [FDA]
Estrogen related receptors (ERRs), the first orphan nuclear receptors discovered, play an important role in the control of cellular energy metabolism. ERRs are required for high-energy production in response to the environmental challenges. ERR-alpha was also identified as an adverse marker for breast cancer progression; ERR-alpha-positive tumors have a poor prognosis. To screen and to identify environmental compounds that perturb the ERR signaling pathways could provide valuable information for potential therapeutic or preventive measures in the treatment of metabolic disease. To differentiate true ERR antagonists or agonist from cytotoxic substances, the assay is multiplexed with cell viability assay.
Tox21 Assay Protocol Summary:
The ERR cells were dispensed at 2,000 cells/5 ul/well in 1536-well white plates using a Multidrop dispenser. After the assay plates were incubated at a 37 C/5% CO2 incubator for 6 hours, 23 nL of compounds dissolved in DMSO, positive and negative controls or DMSO only was transferred to the assay plate by a pin tool. The plates were incubated at 37 C for 17.5 hours. 1 ul/well of CellTiter-Fluor reagent was added into the assay plates using a Flying Reagent Dispenser. After 30-minute incubation at 37 C/5% CO2, the fluorescence intensity in the plates was measured using a ViewLux plate reader.
For `CN1C(=O)CCS(=O)(=O)C1c1ccc(Cl)cc1` (stereo not given), the Potency was “inactive”. With `CCOc1ccc(N)cc1` the “viability change, negative = cytotoxic” value was -7.37% (inactive). In the case of `CC12CC1(C)C(=O)N(c1cc(Cl)cc(Cl)c1)C2=O` (stereo not given), the Potency is reported as “inactive”. With `CC(C)(C)C(=O)CCl` the Potency was “inactive”. With `CCSC(=O)N1CCCCCC1` the Potency was “inactive”. In the case of `Cc1cccc(C)c1NC(=O)CN1CCCC1=O`, the Potency is reported as “inactive”. For `O=C/C=C/c1ccccc1`, the Potency was “inactive”. For `Cc1cccc(N)c1C`, the Potency was “inactive”. With `CCOP(=S)(OCC)Oc1cc(C)nc(C(C)C)n1` the Potency was “inactive”. In the case of `Nc1ccc(N)cc1`, the Potency is reported as 30.8 µM (active) and 30.6 µM (active) and inactive. For `c1ccc2c(c1)CCCC2`, the Potency was “inactive”. For `COP(=S)(OC)SCN1C(=O)c2ccccc2C1=O`, the Potency was “inactive”. In the case of `O=C(O)COc1ccccc1`, the Potency is reported as “inactive”. In the case of `CNc1cnn(-c2cccc(C(F)(F)F)c2)c(=O)c1Cl`, the Potency is reported as “inactive”. For `OCCCCO`, the Potency was “inactive”. For `O=C(O)c1cc(Oc2ccc(C(F)(F)F)cc2Cl)ccc1[N+](=O)[O-]`, the Potency was “inactive”. For `N#Cc1ccccn1`, the Potency was “inactive”. For `Cc1ccccc1N`, the Potency was “inactive”. For `CNC(=O)O/N=C(\SC)C(=O)N(C)C`, the Potency was “inactive”. In the case of `C[C@]12CC[C@H](O)CC1=CC[C@@H]1[C@@H]2CC[C@]2(C)C(=O)CC[C@@H]12`, the “viability change, negative = cytotoxic” value is reported as 1.64% [at 42.5 µM] (inactive). With `O=S(=O)(O)OOS(=O)(=O)O` the Potency was “inactive”. With `CC[N+](=O)[O-]` the Potency was “inactive”. With `Oc1c(Br)cc(Br)cc1Br` the Potency was “inactive”. In the case of `[N-]=[N+]=CC(=O)OC[C@H](N)C(=O)O`, the Potency is reported as “inactive”. In the case of `O=C(O)C(Br)Br`, the Potency is reported as “inactive”. In the case of `CC(C)c1cccc(C(C)C)c1O`, the Potency is reported as “inactive”. In the case of `COc1nc(NC(C)C)nc(NC(C)C)n1`, the Potency is reported as “inactive”. For `COC(=O)Nc1cccc(OC(=O)Nc2cccc(C)c2)c1`, the Potency was “inactive”. For `CCOC(=O)CC(SP(=O)(OC)OC)C(=O)OCC` (stereo not given), the Potency was “inactive”. For `C[C@H]1C(=O)O[C@@H]2CCN3CC=C(COC(=O)[C@](C)(O)[C@]1(C)O)[C@H]23`, the Potency was “inactive”. For `CCCCC(CC)C(=O)Cl` (stereo not given), the Potency was “inactive”. In the case of `COP(=S)(OC)Oc1ccc(SC)c(C)c1`, the Potency is reported as “inactive”. With `OCc1ccco1` the Potency was “inactive”. In the case of `Nc1ncc([N+](=O)[O-])s1`, the Potency is reported as 49 µM (active) and inactive. In the case of `CNC(=O)O/N=C/C(C)(C)S(C)(=O)=O`, the Potency is reported as “inactive”. In the case of `Cc1ccc(N)cc1`, the Potency is reported as “inactive”. For `Nc1ccc([As](=O)(O)O)cc1`, the Potency was “inactive”. With `Cc1cccc(C)c1N` the Potency was “inactive”. In the case of `C=C(C)C(=O)OCC(CC)CCCC` (stereo not given), the Potency is reported as 55.5 µM (active) and inactive. With `COS(=O)(=O)OC` the Potency was “inactive”.
